According to ChEMBL document CHEMBL2218924, “A broad activity screen in support of a chemogenomic map for kinase signalling research and drug discovery” (Biochem J, 2013):

Assays:
[1] = biological target: ALK tyrosine kinase receptor (Homo sapiens) (UniProt Q9UM73); details: at 10 µM
[2] = biological target: T1, Activin receptor type-1B (Homo sapiens) (UniProt P36896); details: at 1 µM
T1 sequence (whole entry): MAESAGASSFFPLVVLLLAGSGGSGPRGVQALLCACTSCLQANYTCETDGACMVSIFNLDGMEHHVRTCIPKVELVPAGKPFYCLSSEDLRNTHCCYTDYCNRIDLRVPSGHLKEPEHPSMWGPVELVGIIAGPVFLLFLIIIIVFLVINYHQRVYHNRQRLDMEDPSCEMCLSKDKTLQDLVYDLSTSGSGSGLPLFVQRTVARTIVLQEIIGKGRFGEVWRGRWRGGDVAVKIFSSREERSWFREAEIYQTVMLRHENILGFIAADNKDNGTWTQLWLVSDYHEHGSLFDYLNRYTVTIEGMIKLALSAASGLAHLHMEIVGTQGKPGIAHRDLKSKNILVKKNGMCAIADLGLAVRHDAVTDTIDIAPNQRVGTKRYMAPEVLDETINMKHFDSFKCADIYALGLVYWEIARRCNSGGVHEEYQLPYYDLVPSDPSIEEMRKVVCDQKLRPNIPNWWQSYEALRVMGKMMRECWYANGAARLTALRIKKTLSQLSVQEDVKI

[3] = biological target: T1, Activin receptor type-1B (Homo sapiens); details: at 10 µM
[4] = biological target: T2, AMP-activated protein kinase (AMPK) alpha-1/beta-1/gamma-1 (Homo sapiens) (UniProt P54619+Q9Y478+Q13131); details: at 1 µM
[5] = biological target: T2, AMP-activated protein kinase (AMPK) alpha-1/beta-1/gamma-1 (Homo sapiens); details: at 10 µM
[6] = biological target: T3, AMP-activated protein kinase, AMPK (Homo sapiens) (UniProt P54646+O43741+P54619+Q9UGJ0+Q9Y478+Q13131+Q9UGI9); details: at 1 µM
[7] = biological target: T3, AMP-activated protein kinase, AMPK (Homo sapiens); details: at 10 µM
[8] = biological target: T4, NUAK family SNF1-like kinase 1 (Homo sapiens) (UniProt O60285); details: at 1 µM
T4 sequence (whole entry): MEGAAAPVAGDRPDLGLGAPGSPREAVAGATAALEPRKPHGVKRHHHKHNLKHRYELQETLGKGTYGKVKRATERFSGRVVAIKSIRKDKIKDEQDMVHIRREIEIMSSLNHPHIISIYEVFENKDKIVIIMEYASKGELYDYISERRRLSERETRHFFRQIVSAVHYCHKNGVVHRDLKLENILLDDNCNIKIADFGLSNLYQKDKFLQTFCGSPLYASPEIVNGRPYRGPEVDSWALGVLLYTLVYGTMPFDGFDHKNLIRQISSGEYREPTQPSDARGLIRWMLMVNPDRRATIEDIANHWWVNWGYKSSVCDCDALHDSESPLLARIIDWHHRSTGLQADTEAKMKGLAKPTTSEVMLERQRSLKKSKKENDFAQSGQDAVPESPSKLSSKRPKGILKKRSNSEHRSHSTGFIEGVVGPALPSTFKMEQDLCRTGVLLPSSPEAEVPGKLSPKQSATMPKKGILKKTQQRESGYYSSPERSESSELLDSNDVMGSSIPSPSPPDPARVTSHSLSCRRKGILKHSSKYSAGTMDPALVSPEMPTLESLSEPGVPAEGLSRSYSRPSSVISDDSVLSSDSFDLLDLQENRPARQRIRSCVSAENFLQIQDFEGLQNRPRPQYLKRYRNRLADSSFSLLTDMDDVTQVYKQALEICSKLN

[9] = biological target: T4, NUAK family SNF1-like kinase 1 (Homo sapiens); details: at 10 µM
[10] = biological target: T5, Mitogen-activated protein kinase kinase kinase 5 (Homo sapiens) (UniProt Q99683); details: at 1 µM
T5 sequence (whole entry): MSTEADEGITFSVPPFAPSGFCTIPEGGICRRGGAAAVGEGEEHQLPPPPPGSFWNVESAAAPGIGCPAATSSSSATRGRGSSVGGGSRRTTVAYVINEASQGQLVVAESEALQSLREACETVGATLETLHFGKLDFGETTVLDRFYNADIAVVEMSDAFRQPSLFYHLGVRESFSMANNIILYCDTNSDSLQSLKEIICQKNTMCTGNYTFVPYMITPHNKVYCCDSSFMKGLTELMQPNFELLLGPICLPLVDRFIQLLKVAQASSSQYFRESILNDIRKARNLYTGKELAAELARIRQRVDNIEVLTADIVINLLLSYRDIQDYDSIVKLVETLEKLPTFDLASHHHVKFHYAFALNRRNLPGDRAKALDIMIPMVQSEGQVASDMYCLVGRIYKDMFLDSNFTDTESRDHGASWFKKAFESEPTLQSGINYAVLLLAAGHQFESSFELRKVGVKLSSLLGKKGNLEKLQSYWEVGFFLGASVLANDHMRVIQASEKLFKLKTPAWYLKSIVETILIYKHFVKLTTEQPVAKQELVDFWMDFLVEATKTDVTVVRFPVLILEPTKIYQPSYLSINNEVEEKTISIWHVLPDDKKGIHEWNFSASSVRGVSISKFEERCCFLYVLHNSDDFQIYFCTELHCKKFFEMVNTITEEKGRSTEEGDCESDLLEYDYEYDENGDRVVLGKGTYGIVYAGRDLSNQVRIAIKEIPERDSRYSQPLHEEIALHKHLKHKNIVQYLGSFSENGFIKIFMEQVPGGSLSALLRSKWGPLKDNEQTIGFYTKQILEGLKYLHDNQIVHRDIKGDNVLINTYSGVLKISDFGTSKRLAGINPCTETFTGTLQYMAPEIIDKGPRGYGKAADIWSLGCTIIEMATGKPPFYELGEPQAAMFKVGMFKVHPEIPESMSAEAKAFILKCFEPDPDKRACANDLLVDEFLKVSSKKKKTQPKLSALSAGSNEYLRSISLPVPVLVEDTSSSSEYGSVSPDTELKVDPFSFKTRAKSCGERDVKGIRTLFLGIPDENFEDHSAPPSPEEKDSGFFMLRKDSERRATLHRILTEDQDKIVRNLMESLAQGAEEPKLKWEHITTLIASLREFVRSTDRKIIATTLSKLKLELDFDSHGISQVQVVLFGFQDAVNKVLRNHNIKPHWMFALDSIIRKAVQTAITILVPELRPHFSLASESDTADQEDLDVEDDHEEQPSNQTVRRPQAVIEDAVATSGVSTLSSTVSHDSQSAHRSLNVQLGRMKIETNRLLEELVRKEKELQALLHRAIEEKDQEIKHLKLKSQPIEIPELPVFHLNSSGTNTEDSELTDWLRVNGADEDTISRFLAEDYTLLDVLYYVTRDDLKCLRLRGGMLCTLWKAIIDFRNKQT

[11] = biological target: Platelet-derived growth factor receptor alpha (Homo sapiens) (UniProt P16234); details: at 1 µM
[12] = biological target: Platelet-derived growth factor receptor alpha (Homo sapiens) (UniProt P16234); details: at 10 µM
[13] = biological target: Platelet-derived growth factor receptor beta (Homo sapiens) (UniProt P09619); details: at 1 µM
[14] = biological target: Platelet-derived growth factor receptor beta (Homo sapiens) (UniProt P09619); details: at 10 µM
[15] = biological target: T6, 3-phosphoinositide-dependent protein kinase 1 (Homo sapiens) (UniProt O15530); details: at 1 µM
T6 sequence (whole entry): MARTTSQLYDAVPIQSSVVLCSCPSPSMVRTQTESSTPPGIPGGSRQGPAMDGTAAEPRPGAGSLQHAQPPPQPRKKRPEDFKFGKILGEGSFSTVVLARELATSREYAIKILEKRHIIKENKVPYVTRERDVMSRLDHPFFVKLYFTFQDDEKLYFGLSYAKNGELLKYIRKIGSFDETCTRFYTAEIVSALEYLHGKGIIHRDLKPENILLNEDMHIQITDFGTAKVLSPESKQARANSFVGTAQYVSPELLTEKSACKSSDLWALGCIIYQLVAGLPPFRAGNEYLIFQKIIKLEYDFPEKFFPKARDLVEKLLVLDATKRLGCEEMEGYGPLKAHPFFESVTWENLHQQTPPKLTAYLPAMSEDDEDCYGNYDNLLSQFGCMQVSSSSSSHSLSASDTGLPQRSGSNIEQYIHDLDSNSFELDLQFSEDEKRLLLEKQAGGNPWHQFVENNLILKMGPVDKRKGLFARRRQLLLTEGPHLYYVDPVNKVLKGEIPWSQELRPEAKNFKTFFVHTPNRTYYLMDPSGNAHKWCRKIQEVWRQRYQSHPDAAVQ

[16] = biological target: T6, 3-phosphoinositide-dependent protein kinase 1 (Homo sapiens); details: at 10 µM
[17] = biological target: cAMP-dependent protein kinase catalytic subunit alpha (Homo sapiens) (UniProt P17612); details: at 1 µM
[18] = biological target: cAMP-dependent protein kinase catalytic subunit alpha (Homo sapiens) (UniProt P17612); details: at 10 µM
[19] = biological target: RAC-gamma serine/threonine-protein kinase (Homo sapiens) (UniProt Q9Y243); details: at 1 µM
[20] = biological target: RAC-gamma serine/threonine-protein kinase (Homo sapiens) (UniProt Q9Y243); details: at 10 µM

T2 sequence (P54619 whole entry): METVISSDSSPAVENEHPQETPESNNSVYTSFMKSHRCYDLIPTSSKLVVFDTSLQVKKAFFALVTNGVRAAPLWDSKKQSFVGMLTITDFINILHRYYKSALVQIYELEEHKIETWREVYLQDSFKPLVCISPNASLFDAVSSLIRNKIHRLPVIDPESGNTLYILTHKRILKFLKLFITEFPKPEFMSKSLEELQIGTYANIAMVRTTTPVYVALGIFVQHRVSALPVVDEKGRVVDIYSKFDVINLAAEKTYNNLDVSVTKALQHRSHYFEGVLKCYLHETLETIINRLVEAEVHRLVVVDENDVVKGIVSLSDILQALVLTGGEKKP
T2 sequence (Q13131 whole entry partner): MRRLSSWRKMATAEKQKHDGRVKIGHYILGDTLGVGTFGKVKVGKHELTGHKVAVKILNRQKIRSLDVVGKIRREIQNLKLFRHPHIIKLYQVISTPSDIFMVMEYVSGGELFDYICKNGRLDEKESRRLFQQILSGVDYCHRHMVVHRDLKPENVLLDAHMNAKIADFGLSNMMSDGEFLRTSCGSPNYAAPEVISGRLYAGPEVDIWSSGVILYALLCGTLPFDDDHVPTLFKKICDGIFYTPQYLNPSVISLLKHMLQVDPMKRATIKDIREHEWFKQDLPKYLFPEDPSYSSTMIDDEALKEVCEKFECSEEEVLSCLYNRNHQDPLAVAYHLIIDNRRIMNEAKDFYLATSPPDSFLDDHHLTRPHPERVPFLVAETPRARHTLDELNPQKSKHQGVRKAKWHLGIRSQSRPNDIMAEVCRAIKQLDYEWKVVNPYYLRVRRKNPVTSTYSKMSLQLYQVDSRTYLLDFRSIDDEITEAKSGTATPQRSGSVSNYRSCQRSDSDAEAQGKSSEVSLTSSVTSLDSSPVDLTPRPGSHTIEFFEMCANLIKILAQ
T2 sequence (Q9Y478 2-270 partner limits assumed): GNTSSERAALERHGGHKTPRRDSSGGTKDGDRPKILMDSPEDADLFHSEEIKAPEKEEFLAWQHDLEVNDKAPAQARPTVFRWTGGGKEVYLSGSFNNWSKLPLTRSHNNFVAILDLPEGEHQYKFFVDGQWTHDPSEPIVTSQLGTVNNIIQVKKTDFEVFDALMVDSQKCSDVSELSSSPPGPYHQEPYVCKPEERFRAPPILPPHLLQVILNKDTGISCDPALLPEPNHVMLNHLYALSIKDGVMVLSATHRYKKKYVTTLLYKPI
Chain of Platelet-derived growth factor receptor beta (Homo sapiens) (P09619 whole entry): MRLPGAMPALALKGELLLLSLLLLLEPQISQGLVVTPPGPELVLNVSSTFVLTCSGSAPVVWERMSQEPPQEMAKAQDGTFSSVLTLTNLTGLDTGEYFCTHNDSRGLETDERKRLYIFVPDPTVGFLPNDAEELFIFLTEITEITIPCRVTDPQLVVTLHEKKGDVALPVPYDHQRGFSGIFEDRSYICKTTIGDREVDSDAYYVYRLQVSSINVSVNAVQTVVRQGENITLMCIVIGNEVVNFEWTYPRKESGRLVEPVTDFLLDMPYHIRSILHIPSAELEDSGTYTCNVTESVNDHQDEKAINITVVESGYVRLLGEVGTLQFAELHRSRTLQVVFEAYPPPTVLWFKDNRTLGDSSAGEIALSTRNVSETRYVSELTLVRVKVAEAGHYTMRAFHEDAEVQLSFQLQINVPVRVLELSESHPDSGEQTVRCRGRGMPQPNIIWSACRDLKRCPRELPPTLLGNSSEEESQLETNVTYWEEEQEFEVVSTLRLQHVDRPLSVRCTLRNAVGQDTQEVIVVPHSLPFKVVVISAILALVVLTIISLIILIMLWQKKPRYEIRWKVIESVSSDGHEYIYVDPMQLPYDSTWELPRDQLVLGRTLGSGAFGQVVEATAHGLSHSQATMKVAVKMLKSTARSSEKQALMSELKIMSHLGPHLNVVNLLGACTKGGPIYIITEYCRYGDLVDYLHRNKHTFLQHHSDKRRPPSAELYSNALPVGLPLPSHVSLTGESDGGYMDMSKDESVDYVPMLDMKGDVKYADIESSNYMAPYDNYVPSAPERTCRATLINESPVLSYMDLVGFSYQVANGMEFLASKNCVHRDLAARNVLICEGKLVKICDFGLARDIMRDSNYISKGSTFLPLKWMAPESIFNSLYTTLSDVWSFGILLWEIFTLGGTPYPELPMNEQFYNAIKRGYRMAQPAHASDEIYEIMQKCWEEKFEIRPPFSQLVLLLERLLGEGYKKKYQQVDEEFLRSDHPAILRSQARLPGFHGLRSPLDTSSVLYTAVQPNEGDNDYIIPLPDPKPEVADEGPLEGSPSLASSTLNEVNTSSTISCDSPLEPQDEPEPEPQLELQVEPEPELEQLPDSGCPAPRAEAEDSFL
Chain of RAC-gamma serine/threonine-protein kinase (Homo sapiens) (Q9Y243 whole entry): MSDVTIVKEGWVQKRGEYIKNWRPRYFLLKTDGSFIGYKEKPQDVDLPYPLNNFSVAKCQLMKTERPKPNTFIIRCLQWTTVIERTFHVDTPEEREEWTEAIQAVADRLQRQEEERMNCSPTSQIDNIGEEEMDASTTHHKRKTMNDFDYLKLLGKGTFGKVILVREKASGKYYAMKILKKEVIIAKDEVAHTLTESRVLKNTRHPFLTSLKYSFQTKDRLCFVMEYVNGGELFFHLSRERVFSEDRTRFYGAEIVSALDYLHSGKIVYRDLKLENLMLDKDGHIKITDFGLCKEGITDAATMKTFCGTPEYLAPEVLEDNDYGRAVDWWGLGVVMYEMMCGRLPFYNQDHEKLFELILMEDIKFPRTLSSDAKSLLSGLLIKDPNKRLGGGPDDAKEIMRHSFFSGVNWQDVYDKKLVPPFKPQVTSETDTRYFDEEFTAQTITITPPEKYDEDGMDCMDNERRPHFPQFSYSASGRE
Chain of ALK tyrosine kinase receptor (Homo sapiens) (Q9UM73 19-1620 limits assumed): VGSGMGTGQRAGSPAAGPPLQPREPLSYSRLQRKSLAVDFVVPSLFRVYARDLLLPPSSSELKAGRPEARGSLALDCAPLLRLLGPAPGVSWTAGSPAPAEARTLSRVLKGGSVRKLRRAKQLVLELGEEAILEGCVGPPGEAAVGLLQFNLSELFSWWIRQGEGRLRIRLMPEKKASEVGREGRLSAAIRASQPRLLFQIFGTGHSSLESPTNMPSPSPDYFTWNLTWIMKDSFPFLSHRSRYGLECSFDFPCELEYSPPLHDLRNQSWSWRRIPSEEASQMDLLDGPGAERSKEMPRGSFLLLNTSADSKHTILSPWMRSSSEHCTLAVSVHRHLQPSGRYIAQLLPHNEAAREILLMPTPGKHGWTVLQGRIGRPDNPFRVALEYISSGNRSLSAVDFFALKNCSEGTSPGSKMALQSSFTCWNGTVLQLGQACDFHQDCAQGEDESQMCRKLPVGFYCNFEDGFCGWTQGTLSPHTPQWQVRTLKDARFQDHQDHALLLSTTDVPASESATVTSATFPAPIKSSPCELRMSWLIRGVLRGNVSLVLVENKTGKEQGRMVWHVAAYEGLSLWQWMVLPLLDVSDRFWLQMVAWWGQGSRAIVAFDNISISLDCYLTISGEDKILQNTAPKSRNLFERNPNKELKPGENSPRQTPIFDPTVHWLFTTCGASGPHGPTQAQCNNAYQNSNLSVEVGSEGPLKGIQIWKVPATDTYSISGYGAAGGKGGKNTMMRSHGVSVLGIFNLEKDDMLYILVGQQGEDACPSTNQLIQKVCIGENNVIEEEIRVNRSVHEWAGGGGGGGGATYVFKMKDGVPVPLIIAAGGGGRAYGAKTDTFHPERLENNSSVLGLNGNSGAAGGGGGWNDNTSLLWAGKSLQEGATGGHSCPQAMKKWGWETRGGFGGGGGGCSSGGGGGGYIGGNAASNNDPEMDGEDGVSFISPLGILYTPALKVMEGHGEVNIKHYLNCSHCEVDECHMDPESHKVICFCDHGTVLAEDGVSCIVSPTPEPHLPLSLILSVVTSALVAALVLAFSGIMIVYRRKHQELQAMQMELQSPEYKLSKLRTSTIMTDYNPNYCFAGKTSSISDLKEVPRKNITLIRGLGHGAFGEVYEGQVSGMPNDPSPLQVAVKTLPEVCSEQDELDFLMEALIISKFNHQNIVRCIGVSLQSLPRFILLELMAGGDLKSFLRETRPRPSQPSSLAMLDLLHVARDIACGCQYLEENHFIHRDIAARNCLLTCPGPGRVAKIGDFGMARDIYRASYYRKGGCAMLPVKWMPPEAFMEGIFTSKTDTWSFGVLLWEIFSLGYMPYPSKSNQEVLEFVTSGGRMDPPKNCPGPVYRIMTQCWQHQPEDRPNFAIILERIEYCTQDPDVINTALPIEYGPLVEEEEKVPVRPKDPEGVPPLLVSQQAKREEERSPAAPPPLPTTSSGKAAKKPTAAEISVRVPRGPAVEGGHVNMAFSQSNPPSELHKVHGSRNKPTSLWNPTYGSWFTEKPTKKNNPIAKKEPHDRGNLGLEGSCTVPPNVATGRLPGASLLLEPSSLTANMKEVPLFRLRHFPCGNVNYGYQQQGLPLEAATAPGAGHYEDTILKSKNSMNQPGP

| Compound | residual activity [1] | residual activity [2] | residual activity [3] | residual activity [4] | residual activity [5] | residual activity [6] | residual activity [7] | residual activity [8] | residual activity [9] | residual activity [10] | residual activity [11] | residual activity [12] | residual activity [13] | residual activity [14] | residual activity [15] | residual activity [16] | residual activity [17] | residual activity [18] | residual activity [19] | residual activity [20] |
| --- | --- | --- | --- | --- | --- | --- | --- | --- | --- | --- | --- | --- | --- | --- | --- | --- | --- | --- | --- | --- |
| O=c1c2ccccc2[nH]c(=S)n1CCN1CCC(=C(c2ccc(F)cc2)c2ccc(F)cc2)CC1 | 73% | 149% | 111% | 101% | 84% | 97% | 74% | 90% | 120% | 106% | 105% | 97% | 106% | 85% | 116% | 111% | 92% | 114% | 93% | 40% |
| CC(=O)O/N=C1\C(=C2\C(=O)Nc3cc(Br)ccc32)Nc2ccccc21 | 40% | 100% | 119% | 60% | 9% | 46% | 11% | 56% | 19% | 92% | 102% | 79% | 86% | 52% | 91% | 67% | 86% | 93% | 98% | 79% |
| CN(C)c1ccc(/C=C2\C(=O)Nc3ccccc32)cc1 | 27% | 127% | 105% | 92% | 50% | 97% | 56% | 93% | 80% | 92% | 79% | 14% | 101% | 30% | 114% | 92% | 89% | 86% | 96% | 100% |
| O=C(Nc1cccc(Nc2nccc(Nc3cccc(C(F)(F)F)c3)n2)c1)C1CC1 | 48% | 106% | 69% | 96% | 81% | 88% | 83% | 26% | 41% | 89% | 107% | 88% | 99% | 70% | 100% | 93% | 75% | 106% | 89% | 67% |
| C[C@@H](N)[C@H]1CC[C@H](C(=O)Nc2ccncc2)CC1 | 126% | 82% | 63% | 98% | 93% | 104% | 83% | 101% | 91% | 101% | 99% | 102% | 107% | 106% | 95% | 83% | 96% | 80% | 104% | 93% |
| Nc1n[nH]c2nnc(-c3c(-c4ccccc4)nn4ccccc34)cc12 | 93% | 111% | 86% | 90% | 82% | 92% | 98% | 105% | 79% | 96% | 105% | 100% | 97% | 99% | 102% | 94% | 97% | 77% | 99% | 82% |
| Cc1ccc(NC2=CC(=O)c3sc(C)nc3C2=O)cc1 | 93% | 105% | 113% | 88% | 84% | 94% | 107% | 108% | 89% | 110% | 104% | 112% | 93% | 92% | 99% | 102% | 102% | 106% | 91% | 89% |
| Nc1nc(Nc2ccc(S(N)(=O)=O)cc2)nn1C(=S)Nc1c(F)cccc1F | 1% | 7% | -4% | -2% | -1% | -3% | 0% | 1% | 0% | 1% | 82% | 39% | 83% | 24% | 3% | 0% | 53% | 16% | – | – |
| Cn1cnc2cc3c(Nc4cccc(Br)c4)ncnc3cc21 | 59% | 123% | 82% | 90% | 69% | 102% | 65% | 99% | 80% | 113% | 108% | 79% | 103% | 81% | 106% | 92% | 99% | 75% | 101% | 96% |
| Oc1ccc(-c2nc(-c3ccc(F)cc3)c(-c3ccncc3)[nH]2)cc1 | 82% | 57% | 8% | 102% | 86% | 109% | 86% | 122% | 93% | 92% | 117% | 105% | 111% | 97% | 108% | 94% | – | – | 107% | 77% |
| Cc1cc(Nc2nc(-c3ccccc3)nc3ccccc23)n[nH]1 | 15% | 96% | 76% | 15% | 3% | 5% | 3% | 3% | -1% | 94% | – | 26% | 79% | 28% | 94% | 39% | – | 70% | – | 46% |
| O=c1cc(-c2cccc3c2Sc2ccccc2S3)oc(N2CCOCC2)c1 | 84% | 88% | 97% | 108% | 90% | 102% | 95% | 102% | 83% | 102% | 106% | – | 111% | 92% | 99% | 107% | 102% | 104% | 106% | 84% |
| CCN(CC)C(=O)c1ccc(Nc2nc(OCC3CCCCC3)c3nc[nH]c3n2)cc1 | 6% | – | – | 35% | 6% | 22% | 5% | 2% | 4% | 80% | 65% | 18% | 63% | 14% | 20% | 3% | 80% | 52% | – | 40% |
| c1ccc(-c2n[nH]c3c2oc2ccccc23)cc1 | 32% | 134% | 99% | 89% | 49% | 91% | 47% | 89% | 65% | 95% | 33% | 5% | – | – | – | – | 70% | – | 90% | – |
